Measurements reported in PubChem BioAssay AID1159580 (chemical genetic matrix, 2015).
Out of some 5,500 compounds screened, about 2,000 (36%) were called active. About 18% were inconclusive and are not listed. Rule as the data show it: active = normalized growth mostly below about 0.91 (no sharp cut-off); inconclusive = no clear call, values can overlap the other calls; inactive = mostly above about 0.92. The list shows a part of the results.

Test: chemical genetic growth profiling, strain panel (AID 1159580);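 also: tested at 20 µM; growth read once vehicle control cultures reached saturation at 30 °C; 1 = growth at the plate median or of vehicle wells; lower values mean less growth of the strain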
Details: S. cerevisiae deletion strains, growth OD

Measured: normalized growth

COC(=O)Nc1nc2ccc(C(=O)c3cccs3)cc2[nH]1
inactive: locus YAL013W, strain DEP1, active compounds read low 1.03 | locus YCL061C, strain MRC1 (second series), active compounds read low 1.01 | locus YDR150W, strain NUM1, active compounds read low 0.994 | locus YDR363W, strain ESC2, active compounds read low 1.03 | locus YER002W, strain NOP16, active compounds read low 1.01 | locus YGR229C, strain SMI1, active compounds read low 1.03 | locus YJR075W, strain HOC1, active compounds read low 1.04 | locus YMR307W, strain GAS1, active compounds read low 1.01
active: locus YAL040C, strain CLN3, active compounds read low 0.635 | locus YNL128W, strain TEP1, active compounds read low 0.73 | locus YNL153C, strain GIM3, active compounds read low 0.124 | locus YNL175C, strain NOP13, active compounds read low 0.715 | locus YNL197C, strain WHI3, active compounds read low 0.429 | locus YNL224C, strain SQS1, active compounds read low 0.605 | locus YOR083W, strain WHI5 (second series), active compounds read low 0.442

COC(=O)Nc1nc2ccc(S(=O)c3ccccc3)cc2[nH]1 (stereo not given)
inactive: locus YAL021C, strain ccr4, active compounds read low 1.01 | locus YAL026C, strain drs2, active compounds read low 0.986 | locus YAL030W, strain snc1, active compounds read low 0.997 | locus YBL061C, strain skt5, active compounds read low 0.995 | locus YBR009C, strain hhf1, active compounds read low 0.999 | locus YBR023C, strain chs3, active compounds read low 0.993 | locus YBR171W, strain sec66, active compounds read low 0.971 | locus YBR231C, strain swc5, active compounds read low 0.993 | locus YBR279W, strain paf1, active compounds read low 0.994 | locus YCL011C, strain gbp2, active compounds read low 1.01 | locus YCL016C, strain dcc1, active compounds read low 1.01 | locus YCL061C, strain MRC1, active compounds read low 0.994 | locus YCL069W, strain vba3, active compounds read low 0.988 | locus YCR088W, strain abp1, active compounds read low 0.998 | locus YDL005C, strain med2, active compounds read low 0.994 | locus YDL040C, strain nat1, active compounds read low 1 | locus YDR001C, strain nth1, active compounds read low 0.983 | locus YDR069C, strain doa4, active compounds read low 0.99 | locus YDR137W, strain rgp1, active compounds read low 0.996 | locus YDR159W, strain sac3, active compounds read low 0.966 | locus YDR195W, strain ref2 0.969 | locus YDR297W, strain sur2, active compounds read low 0.997 | locus YDR334W, strain swr1, active compounds read low 0.983 | locus YDR335W, strain msn5, active compounds read low 0.973 | locus YDR392W, strain spt3, active compounds read low 1 | locus YEL003W, strain gim4, active compounds read low 0.962 | locus YEL037C, strain rad23, active compounds read low 0.993 | locus YEL061C, strain CIN8 (second series), active compounds read low 0.983 | locus YER015W, strain faa2, active compounds read low 0.995 | locus YER016W, strain bim1, active compounds read low 0.986 | locus YER111C, strain swi4, active compounds read low 0.986 | locus YER155C, strain BEM2 (second series), active compounds read low 0.953 | locus YFR010W, strain ubp6, active compounds read low 0.988 | locus YGL167C, strain pmr1, active compounds read low 0.984 | locus YGL173C, strain kem1, active compounds read low 0.991 | locus YGL227W, strain vid30, active compounds read low 0.986 | locus YGL240W, strain doc1, active compounds read low 0.967 | locus YGL253W, strain hxk2, active compounds read low 0.998 | locus YHR013C, strain ard1, active compounds read low 1.02 | locus YHR027C, strain rpn1, active compounds read low 0.989 | locus YHR030C, strain SLT2, active compounds read low 1.03 | locus YHR079C, strain IRE1, active compounds read low 1.02 | locus YHR142W, strain chs7, active compounds read low 0.994 | locus YJL092W, strain hpr5, active compounds read low 0.984 | locus YJL095W, strain BCK1 (second series), active compounds read low 1 | locus YJL095W, strain BCK1, active compounds read low 0.972 | locus YJL115W, strain asf1, active compounds read low 0.985 | locus YJL129C, strain trk1, active compounds read low 0.981 | locus YJL154C, strain vps35, active compounds read low 0.987 | locus YJL164C, strain tpk1, active compounds read low 1.01 | locus YJL166W, strain qcr8, active compounds read low 0.975 | locus YJL187C, strain SWE1, active compounds read low 0.984 | locus YJR066W, strain TOR1, active compounds read low 0.975 | locus YKL160W, strain elf1, active compounds read low 0.99 | locus YKR026C, strain gcn3, active compounds read low 0.979 | locus YKR091W, strain srl3, active compounds read low 1 | locus YLL001W, strain dnm1, active compounds read low 0.976 | locus YLL026W, active compounds read low 1 | locus YLL041C, strain sdh2, active compounds read low 0.99 | locus YLR027C, strain aat2, active compounds read low 0.989 | locus YLR113W, strain HOG1, active compounds read low 0.982 | locus YLR221C, strain rsa3, active compounds read low 1.01 | locus YLR258W, strain gsy2, active compounds read low 0.984 | locus YLR262C, strain YPT6 (second series), active compounds read low 0.987 | locus YLR320W, strain mms22, active compounds read low 1 | locus YLR342W, strain FKS1, active compounds read low 0.991 | locus YLR357W, strain rsc2, active compounds read low 0.993 | locus YLR370C, strain arc18, active compounds read low 0.998 | locus YLR384C, strain iki3, active compounds read low 0.986 | locus YML120C, strain ndi1, active compounds read low 0.998 | locus YMR058W, strain fet3, active compounds read low 0.993 | locus YMR125W, strain sto1, active compounds read low 0.982 | locus YMR129W, active compounds read low 0.99 | locus YMR205C, strain PFK2, active compounds read low 0.982 | locus YMR231W, strain pep5, active compounds read low 0.98 | locus YNL071W, strain lat1, active compounds read low 0.994 | locus YNL183C, strain NPR1, active compounds read low 0.971 | locus YNL209W, strain ssb2, active compounds read low 1.01 | locus YNL248C, strain rpa49, active compounds read low 1.01 | locus YNL322C, strain KRE1 (second series), active compounds read low 0.998 | locus YNR049C, strain mso1, active compounds read low 0.977 | locus YOR001W, strain rrp6, active compounds read low 0.982 | locus YOR070C, strain gyp1, active compounds read low 0.999 | locus YOR080W, strain dia2, active compounds read low 0.974 | locus YOR083W, strain WHI5, active compounds read low 0.991 | locus YOR106W, strain vam3, active compounds read low 1 | locus YOR231W, strain MKK1, active compounds read low 1 | locus YOR265W, strain rbl2, active compounds read low 0.992 | locus YOR270C, strain vph1, active compounds read low 1 | locus YOR290C, strain snf2, active compounds read low 1.01 | locus YPL051W, strain arl3, active compounds read low 0.993 | locus YPL078C, strain atp4, active compounds read low 0.963 | locus YPL106C, strain sse1, active compounds read low 0.99 | locus YPL240C, strain hsp82, active compounds read low 1 | locus YPL256C, strain CLN2, active compounds read low 1.01
